An excerpt weighted towards active compounds, which were near 21% of everything screened.
Shiga inhibitor: Shiga toxin inhibition; inhibition, % at 38.7 µM; AID 2315; 290,000 tested, 9.2% active; Vero cells, Shiga toxin protein synthesis inhibition reporter; in the data active = inhibition mostly above about 28%, no sharp cut-off; inactive = mostly below about 43%
Pf growth 96h: P. falciparum growth inhibition at 96 hours | P. falciparum luciferase reporter growth, 96 h | Potency, µM (doses to about 28.7 µM), actives largely listed as inhibitors | 320,000 tested, 6.9% active | AID 504834; active = well fitted inhibition curve with a large enough effect; inconclusive = small, poorly fitted or top-dose-only effect, or another doubt; inactive = no such curve, though single readings can be large or run the other way
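Plates of compound plus infected erythrocytes (2% hematocrit, 0.05% parasitemia final) incubate 96 hours, 37 C, 5% CO2. Detection reagent added; reduced luminescence from the parasites' luciferase reporter flags inhibition.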
Cycloheximide cs: affects cycloheximide protein synthesis inhibition readout, counter-screen; 300,000 tested, 12% active; max response, %; AID 2314; cell reporter, cycloheximide protein synthesis inhibition counterscreen; in the data active = max response mostly above about 13%, no sharp cut-off; inactive = mostly below about 14%; also: read at 38.3 µM for the half of the compounds with a filed dose
NS1 inh: influenza NS1 inhibition; Potency, µM (titrated, usually from 46.1 µM); 270,000 tested, 0.4% active; also: actives are rising curves; nearly all actives have a fitted effect of over 50% in size
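Read-out: OD600 growth recovery of NS1-expressing budding yeast. Cells grown overnight at 30C in -URA glucose medium, washed, resuspended and diluted 1:100 in 2% galactose assay medium, pH 6.0. Same strain lacking NS1 served as positive control.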
SARS PLpro yeast: blocks SARS-CoV papain-like protease in a yeast assay; S. cerevisiae expressing SARS-CoV PLpro, growth rescue; Potency, µM (series often up to 32.9 µM), most hits filed as activators; 330,000 tested, 0.19% active; AID 485353; also: nearly all actives have a fitted effect of over 55% in size
Pf growth 48h: P. falciparum growth inhibition at 48 hours (one generation); P. falciparum luciferase growth in erythrocytes, 48 h; Potency, µM (highest dose often 28.7 µM), usual class: inhibitors; 310,000 tested, 5.9% active; AID 504832; active = well fitted inhibition curve with a large enough effect; inconclusive = small, poorly fitted or top-dose-only effect, or another doubt; inactive = no such curve, though single readings can be large or run the other way
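Erythrocytes infected with P. falciparum carrying an integrated firefly luciferase reporter (2% hematocrit, 0.1% parasitemia final) were exposed to compounds in RPMI 1640 with 0.5% Albumax at 37 C, 5% CO2. Growth inhibition was scored as reduced luminescence.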
Each line names hits and unclear results; the compound was inactive in the other large screens; ! = not confirmed by another sample. Unless noted, calls follow the shape of the full dose curve.

COc1ccc(C)cc1NC(=O)c1cnc2scc(C)n2c1=O	none
Cc1cccc(NC(NC(=O)c2cccnc2)C(Cl)(Cl)Cl)c1 (stereo not drawn)	Pf growth 96h 13µM, Pf growth 48h inconclusive
CN(C)CCNc1nc2c(c(=O)n(C)c(=O)n2C)n1C	none (no result: Shiga inhibitor, Pf growth 96h, Cycloheximide cs, SARS PLpro yeast, Pf growth 48h)
COc1ccc(CCNC(=O)c2nn(C)c3c2CS(=O)(=O)c2ccccc2-3)c(OC)c1	Pf growth 96h inconclusive
Cc1ccc(NC(=O)C[n+]2cc(-c3ccccc3)n3c2CCC3)c(C)c1	Pf growth 96h 5.2µM, Pf growth 48h inconclusive
CNC(=S)N(CCCN(C)C)Cc1cc2cc3c(cc2[nH]c1=O)OCCO3	Pf growth 96h inconclusive (no result: Shiga inhibitor)
CN1C(=O)C(c2ccccc2[N+](=O)[O-])C(=O)c2ccccc21 (stereo not drawn)	none (no result: Pf growth 48h)
COc1cc(C(C)=O)ccc1OCc1cc(C(=O)N2CCSCC2)no1	Pf growth 96h inconclusive (no result: SARS PLpro yeast)
CC(Oc1cc2oc(=O)c3c(c2cc1Cl)CCC3)C(=O)NC1CC(C)(C)NC(C)(C)C1 (stereo not drawn)	Pf growth 96h inconclusive, SARS PLpro yeast inconclusive, Pf growth 48h 13µM
C#CCOCCOCCOCCNc1nc(N2CCN(C(=O)[C@H](CCCCN)n3cc(CCCC)nn3)CC2)nc(N2CCN(C(=O)[C@H](CCCCN)n3cc(CCC(=O)O)nn3)CC2)n1	Pf growth 48h inconclusive (no result: Shiga inhibitor, Cycloheximide cs, NS1 inh)
COc1ccc(C2/C(=C(/O)c3ccc4c(c3)CC(C)O4)C(=O)C(=O)N2CCCN2CCOCC2)cc1 (stereo not drawn)	Cycloheximide cs 19
Cc1ccnc(NC(=O)c2cccc(S(=O)(=O)N3CCN(c4ccc(F)cc4)CC3)c2)c1	Pf growth 96h inconclusive, Pf growth 48h inconclusive (no result: Shiga inhibitor, Cycloheximide cs, NS1 inh)
CCc1cc2c(=O)c(Oc3ccccc3F)c(C)oc2c(CN(C)C)c1O	Pf growth 48h 8.3µM
CN(C)S(=O)(=O)c1ccc(SCC(=O)Nc2ccc3c(c2)OCCO3)nc1	none (no result: Shiga inhibitor, Cycloheximide cs, NS1 inh)
Cc1ccc(C(=O)N2CCCC(C(=O)Nc3cccc(-c4ccc(F)cc4)c3)C2)cn1 (stereo not drawn)	none
CCOC(=O)c1csc(COc2ccc(OC)cc2)n1	Shiga inhibitor 122, Cycloheximide cs 61
O=C(NCC1CCN(C(=O)c2cccc([N+](=O)[O-])c2)CC1)c1cccc([N+](=O)[O-])c1	none
CCOC(=O)c1c(NC(=S)N2CCN(C)CC2)sc2c1CCN(C(=O)OCC)C2	Pf growth 96h 12µM, Pf growth 48h 13µM
NCC[C@H](O)C(=O)N[C@@H]1C[C@H](N)[C@@H](O[C@H]2O[C@H](CN)CC[C@H]2N)[C@H](O)[C@H]1O[C@H]1O[C@H](CO)[C@@H](O)[C@H](N)[C@H]1O	none (no result: Shiga inhibitor, Cycloheximide cs, NS1 inh, SARS PLpro yeast)
O=C(c1cnn2ccccc12)N(Cc1ccco1)C1CCCC1	Pf growth 96h 10µM (no result: Pf growth 48h)
CCN(CC)CCCN=C1N[C@@H](c2ccccc2)C(C(=O)OC)=C(C)N1CC	Pf growth 96h 1.7µM!, Pf growth 48h inconclusive
CC(C)C[C@@H](CO)N(Cc1ccccc1)S(=O)(=O)N(Cc1ccccc1)[C@@H](CO)CC(C)C	Pf growth 96h 2.6µM, Pf growth 48h 7.4µM (no result: Shiga inhibitor, Cycloheximide cs, NS1 inh)
COc1cc(NC(=O)C2CCCN(S(=O)(=O)c3ccc4c(c3)CCCN4C(C)=O)C2)cc(OC)c1 (stereo not drawn)	Pf growth 48h inconclusive
CC1CC(C)CN(CCCNC(=O)c2ccc3c(SCC(=O)O)c4c(nc3c2)CCC4)C1 (stereo not drawn)	none
S=C1NC[C@H](Cc2ccccc2)N1CCCCC1CCCCC1	Shiga inhibitor 42, Pf growth 96h inconclusive, Cycloheximide cs 11, Pf growth 48h inconclusive
Cc1cc(/C=N/NC(=O)c2nn(C)cc2Cl)c(C)n1-c1cccc(Br)c1	Pf growth 96h inconclusive, Cycloheximide cs 17.5, Pf growth 48h inconclusive
CCC(C)N(C(=O)CSc1nnc(COc2ccccc2F)n1N)C1CCS(=O)(=O)C1 (stereo not drawn)	none (no result: Shiga inhibitor, Cycloheximide cs, NS1 inh)
NC(N)=NC(N)=Nc1c(F)c(F)c(F)c(F)c1F	none (no result: Shiga inhibitor, Pf growth 96h, Cycloheximide cs, SARS PLpro yeast, Pf growth 48h)
O=C(c1cccc(C(F)(F)F)c1)N1CCc2c([nH]c3ccccc23)C1C(F)(F)F (stereo not drawn)	Pf growth 96h 12µM, Pf growth 48h 8.3µM
O=C(CSC1=NS(=O)(=O)c2ccccc2N1)NCc1ccc(F)cc1	none (no result: Shiga inhibitor, Cycloheximide cs, NS1 inh)
COc1ccccc1CNC(=O)C1CCCN(S(=O)(=O)c2cccs2)C1 (stereo not drawn)	none
CCOc1ccc(NC(=O)c2ccc(CNc3c(NC4CCCCC4)c(=O)c3=O)cc2)cc1	none (no result: Pf growth 48h)
COc1cc(OC)cc(C(=O)NC(=S)N2CCCCC2c2cccnc2)c1 (stereo not drawn)	Pf growth 96h inconclusive
Cc1ccc(OCCNC(=O)c2cccc(C)c2)cc1	Pf growth 96h inconclusive
COc1cccc(C(=O)COC(=O)CCCC(=O)NC2CCCCC2)c1	none
O=C(NN1C(=O)c2ccccc2NC1c1ccccn1)c1ccccc1 (stereo not drawn)	Shiga inhibitor 24.1, Pf growth 96h inconclusive, Cycloheximide cs 12.6
CSc1ncc(C(=O)Nc2ccc(Br)cn2)c(C)n1	Shiga inhibitor 56, Pf growth 96h 1.9µM, Cycloheximide cs 23, Pf growth 48h inconclusive

From PubChem
